Holding throughout (experiment): NCI-60 one-dose screen, 48 h (100 = growth as untreated, 0 = no growth, -100 = all killed)
Common to all, as to conditions: 10 µM unless noted

Assay [1] deals with K-562 leukemia.
Assay [2] relates to MALME-3M melanoma.
Assay [3] concerns MDA-MB-231 breast.
The subject of assay [4] is RXF 393 renal.
For assay [5], the system named is SF-295 CNS.
Assay [6] concerns SF-539 CNS.
Assay [7] deals with UACC-257 melanoma.
The subject of assay [8] is M14 melanoma.
Assay [9] deals with HCT-15 colon.
In assay [10] the test system is HT29 colon.
The subject of assay [11] is SNB-75 CNS.
Assay [12] relates to SNB-19 CNS.
Assay [13] concerns U251 CNS.
Assay [14] deals with PC-3 prostate.
Assay [15] concerns UACC-62 melanoma.
The test system of assay [16] is LOX IMVI melanoma.
Assay [17] concerns SK-MEL-28 melanoma.
Assay [18] relates to SK-MEL-5 melanoma.
Assay [19] deals with SF-268 CNS.

The structures appear in SMILES notation. The panel holds about 83,000 compounds, 20% with a hit somewhere; the sample as a whole holds those more often.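 Testing used 96-well plates and a 48-hour single-concentration exposure. Example: -40 means 40% of the starting cells died.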 Values without a mark were called inactive. Active and inactive are the calls of the source. The calls were made as follows: active = growth percent below 10; inactive = the rest.

Consider `O=C(CSc1ccc(Cl)cc1)Nc1ccc(-c2nc3ccccc3s2)c(Cl)c1`, for which the growth was 34.3% in [1]; 108% in assay [2]; 93.8% in assay [3]; 78.7% in assay [4]; 22.3% in [5]; 93.1% in assay [6]. Further, the growth in assay [7] was 84.5%; in assay [8], 75.4%; in assay [9] it was 39.6%; in assay [10], 57%; in assay [11], 79.1%; in assay [12] it was 62.7%. Moreover, the growth in assay [13] was 52.9%; in assay [14] it was 30.9%; in [15] it was 58.4%; in assay [16], 63.2%; in assay [17] it was 108%.
For `CCCCOc1ncnc2nc[nH]c12`, the growth in [1] was 95.4%; in [2] it was 103%; in assay [3] it was 115%; in assay [4], 97.7%; in [5], 110%; in [6] it was 102%. For the same compound, the growth in assay [7] is 101%; in assay [8] it was 106%; in assay [9] it was 108%; in assay [10], 96.3%; in assay [11], 95.7%; in assay [12] it was 99.8%. Besides, the growth in assay [13] is 106%; in assay [14], 107%; in assay [18], 105%; in [15], 104%; in [16], 103%; in [17], 111%.
As to `CC(=O)c1cccc(Nc2ncnc3ccc(NC(=O)c4ccco4)cc23)c1`, the growth in [1] is 86.9%; in assay [2] it was 97.8%; in [3] it was 88.4%; in assay [4], 80.6%; in assay [5], 91.9%; in assay [6], 103%. Further, the growth in [7] was 94.7%; in assay [8], 87.4%; in assay [9], 86.8%; in assay [10] it was 82.9%; in assay [11], 94.3%; in assay [12], 93.6%. The growth in assay [13] is 98.1%; in [14], 83.7%; in assay [18] it was 70.4%; in [15] it was 84.1%; in assay [16], 92.5%; in assay [17], 98.7%.
On to `COc1ccc(Br)c2ccccc12`, for which the growth in [1] was 94.3%; in assay [2], 121%; in assay [3], 123%; in assay [4], 109%; in [19], 108%; in assay [5] it was 110%. The growth is 109% in [6]; 100% in [7]; 101% in [8]; 110% in [9]; 110% in assay [10]; 116% in assay [12]. The growth in assay [13] is 114%; in assay [14] it was 102%; in [18], 107%; in assay [15], 107%; in assay [16] it was 101%; in assay [17] it was 122%.
In the case of `Oc1ccc(CCCCCCc2ccc(O)cc2)cc1`, the growth in [1] was 102%; in assay [2], 92.8%; in assay [3], 65.3%; in assay [4], 60.4%; in assay [19], 65.2%; in assay [5], 65.1%. Further, the growth was 42% in [6]; 91.4% in assay [7]; 74.5% in [9]; 83.6% in assay [10]; 51.1% in assay [11]; 112% in assay [12]. The growth in assay [13] is 54.7%; in assay [14], 57.9%; in [18], 50.2%; in assay [15], 13.7%; in [16] it was 53.3%; in assay [17] it was 104%.
Turning to `CC1CN(CCCOC(=O)Nc2ccc(Cl)cc2)CCN1C(C)(C)C` (stereo not drawn), the growth in assay [1] was 90.8%; in assay [2] it was 102%; in assay [3], 102%; in [4], 126%; in assay [19], 106%; in assay [5] it was 107%. Also, the growth in assay [6] is 125%; in [7] it was 108%; in assay [8] it was 99.7%; in [9] it was 114%; in assay [10], 104%; in assay [11], 114%. Besides, the growth was 98.1% in assay [12]; 108% in assay [13]; 90% in [14]; 84.8% in assay [15]; 91.9% in assay [16]; 106% in assay [17].
Consider `COc1ccc(C(=O)C(CN(C)C)c2ccccc2)cc1` (stereo not drawn), for which the growth in assay [1] was 12.6%; in assay [2] it was 45%; in assay [3], 33.4%; in assay [4], 18.6%; in [5], 54.3%; in [6] it was 14.2%. For the same compound, the growth was 2.45% (active) in assay [7]; -63% (active) in assay [8]; -49.3% (active) in [9]; 19.1% in assay [10]; 25.1% in assay [11]; 91.2% in assay [12]. For the same compound, the growth in assay [13] was 31.6%; in [14] it was 52.4%; in [18] it was 43.7%; in [15], 33.8%; in assay [16], 10.3%; in assay [17], -44.9% (active).
On to `CCN(CC)c1ccc2nc3c4ccccc4c(=O)cc-3n(-c3ccccc3)c2c1`, for which the growth in assay [1] is 6.09% (active); in assay [2] it was -32.3% (active); in assay [3], -24.1% (active); in assay [4], 6.05% (active); in assay [19], 15.5%; in [5], -36.7% (active). The growth in assay [6] is -30% (active); in [7], -15.8% (active); in [9], 5.16% (active); in assay [10], 6.55% (active); in assay [11] it was -2.25% (active); in assay [12] it was 23.6%. Further, the growth was 18.9% in assay [13]; 6.03% (active) in assay [14]; -98.1% (active) in assay [18]; -8.44% (active) in [15]; -23.2% (active) in [16]; 9.68% (active) in assay [17].
Consider `COC(=O)c1ccc(NC(N)=NCCC(C)(C)c2ccc(C(F)(F)F)cc2)nc1`, for which the growth was 1.24% (active) in assay [1]; -30.9% (active) in assay [2]; 42.7% in assay [3]; 58.7% in assay [4]; 29.5% in assay [5]; 79.3% in [6]. The growth in assay [7] was 38.8%; in assay [8], -40% (active); in [9], 37.8%; in assay [10], 11.6%; in [11], 67.3%; in [12], 59.9%. Moreover, the growth in assay [13] is 30.5%; in assay [14] it was 36%; in [18] it was -85.4% (active); in [15], 55.2%; in assay [16] it was -77.3% (active); in assay [17], 35.2%.
As for `CCN(CC)c1ccc(C(=N)c2ccc(N(C)C)cc2)cc1`, the growth in assay [1] is 4.01% (active); in [2], 31.9%; in [3], 17.8%; in [4] it was 12.8%; in [5], -13.1% (active); in [6] it was -37.4% (active). Also, the growth is -3.29% (active) in [7]; -44.4% (active) in [8]; 10.9% in [9]; 0.0991% (active) in assay [10]; 3.16% (active) in assay [11]; 28.2% in [12]. Further, the growth in assay [13] is 3.54% (active); in assay [14], 5.51% (active); in assay [15] it was 5.14% (active); in assay [16], 19.1%; in [17], 26.5%.

Values taken from PubChem BioAssay (NCI).
